# Source: ChEMBL document CHEMBL3988442, “University of Dundee, Small-Polar-MMV Screening Library” (2021)
# About 13,000 (27%) of roughly 48,000 compounds showed an effect of 50% or more. This is one part of the list.
# Test system: Wolbachia pipientis
# Assay: Anti-Wolbachia Cell-Based Screen
# Assay type: functional
# Set-up: scale not given: in the data most compounds retested in dose-response had high values
# Conditions: 5 µM
row,Structure (SMILES),Percent Effect [%]
1,CCn1nnc2c1CCN(C(=O)c1ccc3c(c1)OCO3)C2COC (configuration not stated),-29.17
2,O=C(Cn1ccnc1)N1C[C@@H]2CC[C@H](Oc3ccccc3F)[C@@H]2C1,91.22
3,O=S(=O)(c1ccc(Cl)cc1)N1CCC(OCc2ccccn2)C1 (configuration not stated),-17.23
4,Cc1cnn(CCNCc2ccccc2Oc2cccnc2)c1,8.919
5,CC(Cc1ccccn1)N(C)C(=O)c1ncc[nH]1 (configuration not stated),-16.95
6,CC(C)CN1C(=O)CO[C@@H]2CN(C(=O)C3CCOC3)C[C@H]21 (some centres not stated),-11.41
7,Cc1cc(C(=O)NC2CCN(C(=O)Nc3cccnc3)CC2)c(C)o1,20.93
8,Cc1ccc(-n2c(C)nnc2SCC(O)COCc2ccco2)cc1 (configuration not stated),-12.77
9,Cc1cc(C)c2c(N3CCN(C(=O)N(C)C)CC3)ncnc2n1,111.7
10,CCn1cc(CN(C)S(=O)(=O)N2CCCC2c2ccco2)cn1 (configuration not stated),-4.974
11,CCCC(=O)Nc1cc(C(=O)NC(C)Cc2ccncc2)ccc1C (configuration not stated),2.128
12,O=C(CCc1cn[nH]c1)N1C[C@@H](CN2CCOCC2)C[C@H](CO)C1,10.13
13,CCCc1n[nH]c(C2CN(C(=O)c3cccnc3N(C)C)CCO2)n1 (configuration not stated),106.9
14,Cc1noc(C)c1CCCNC(=O)C1CCN(C(C)C)CC1,1.059
15,CC1CCc2nc(O)c(C(=O)NCc3ccccn3)cc2C1 (configuration not stated),0.7211
16,O=C(c1cn(-c2ccc(F)cc2)nn1)N1CCCC(n2cccn2)C1 (configuration not stated),123
17,Cc1ccc(N2CCCC(NCc3ccccn3)C2)nn1 (configuration not stated),95.9
18,O=C(NCCN1CCOCC1)c1ccc(-c2ccccc2)[nH]c1=O,-12.34
19,O=C(NCCCn1cncn1)c1ccc(-c2ccccc2)[nH]c1=O,-1.732
20,CN(Cc1ccncc1)C1CC2(CCN(c3ncccn3)CC2)C1.O=C(O)C(F)(F)F.O=C(O)C(F)(F)F.O=C(O)C(F)(F)F,-4.65
21,CCOc1ccc(Cl)c(C(=O)N2CCCN(CC(N)=O)CC2)n1,93.33

row,Structure (SMILES),Percent Effect [%]
1,CC(=O)N1CCCC1c1cccc(Cc2ccccc2Cl)n1 (configuration not stated),110.5
2,O=C(NC1CCCC1)O[C@H]1COCCN(c2nc3ccccc3s2)C1,3.317
3,CNC(=O)CCN1CCN(C(C)c2ccc(Cl)cc2)CC1 (configuration not stated),7.005
4,CCc1cnc(CN(C(C)=O)C2CCN(CCN3CCCCC3)C2)o1 (configuration not stated),112.7
5,N#CCC(=O)NCc1nnc2n1CCN(Cc1nccs1)C2,-14.07
6,CC(=O)N1[C@H](Cn2cncn2)C[C@@H]2CN(C(=O)NC3CC3)CC[C@@H]21,-0.06843
7,COc1cccc(CN(C)Cc2cccc(C#N)c2)c1OC,-9.148
8,CCc1nccn1C1CCCN(C(=O)c2cccc3c2OCO3)C1 (configuration not stated),115.7
9,N#Cc1ccc(CN(CC(N)=O)C2CCCC2)c(Br)c1,-1.736
10,Cc1cnn(C2CN(Cc3nnc(Cc4ccccc4)o3)C2)c1,-8.725
11,Cc1cc2c(=O)n3c(nc2s1)CCN(C(=O)c1scnc1C)CC3,-10.56
12,CCC(O)CNc1ccc(-c2nc(CC(C)C)no2)cn1 (configuration not stated),-5.208
13,CS(=O)(=O)NC[C@]12COC[C@H]1CN(C(=O)CC1CCCC1)C2,102.4
14,CC(C)CCn1ccc(NC2CCSC2)n1 (configuration not stated),-1.669
15,CC(C)(C)C(=O)NCC(=O)NCC1CCCS1 (configuration not stated),-13.47
16,O=C1CCCCN1CCc1nc(-c2cccnn2)no1,94.65
17,CCN(Cc1ccncc1)c1cc(C2CCNCC2)nc(C)n1,95.16
18,CC(C)Cc1nc(CN(C)CCOc2ccccc2F)no1,2.804
19,CN(Cc1ccncc1)C1CC2(CCN(c3ncc(F)cn3)CC2)C1.O=C(O)C(F)(F)F.O=C(O)C(F)(F)F,-2.894
20,CCNc1cc2c(nn1)CCN(C(=O)C1Cc3ccccc3S1)C2 (configuration not stated),-4.507
21,Cc1nc(CN(C)C2CCN(Cc3nc4ccccc4s3)C2)no1 (configuration not stated),10.14

row,Structure (SMILES),Percent Effect [%]
1,CN1CCc2[nH]nc(C(=O)N3CCC4(CCCO4)CC3)c2C1,17.17
2,CC(=O)NC1CC(C)(C)Cc2c1cnn2-c1cccc(F)c1 (configuration not stated),27.72
3,CC(=O)N1C[C@@H](F)[C@@H](OCc2nc3ccccc3o2)C1,-12.47
4,Cc1cc(N[C@H](CO)COCc2ccccc2)n2nc(C)cc2n1,2.305
5,COCc1ccc(C(=O)N2CCN(CC=C(C)C)[C@@H]3CS(=O)(=O)C[C@@H]32)o1,-1.241
6,Cn1cc(C(=O)NC[C@@H]2OC[C@H]3CN(Cc4ccco4)CC[C@H]32)cn1.O=C(O)C(F)(F)F,1.243
7,O=C1C[C@H]2CC[C@@H](CN1)N2C(=O)CCCc1ccc(Cl)cc1,109.6
8,c1ccc(C2CCCN2Cc2nc(-c3cnccn3)no2)nc1 (configuration not stated),-14.84
9,CC(C)n1cc(CN2CCCN(C(=O)c3ccco3)CC2)cn1,13.14
10,CCCNC(=O)C[S+]([O-])Cc1csc(C2CCCCC2)n1 (configuration not stated),9.015
11,Cc1ccc(N2CCCC(NC(=O)Nc3cnn(C)c3)C2=O)cc1 (configuration not stated),10.21
12,COCc1noc(CN2CC(=O)N(C)c3ccccc3C2=O)n1,-11.96
13,O=C(NCCn1cnnc1C1CC1)c1c(O)cc(F)cc1F,120
14,CCN1CC2(CC1=O)CN(C(C)=O)CCN(C(=O)NC(C)C)C2 (configuration not stated),101.7
15,COC(C)(C)C(=O)N1Cc2cnc(C(C)(C)C)nc2C1,5.24
16,O=C1CC(c2ccc(C(=O)O)cc2)c2ncn(-c3ccccc3Cl)c2N1 (configuration not stated),2.095
17,CCN1CCn2c(C)cnc2C12CCN(C(=O)C(C)C)CC2.O=C(O)C(F)(F)F.O=C(O)C(F)(F)F,108.7
18,O=C(NCc1cc(N2CCOCC2)ncn1)c1cccc(CO)n1,-9.818
19,Cc1ccc(-n2cnc(Cl)c2CO)cc1,81.89
20,CCCS(=O)(=O)NC(=O)c1ccc(-n2nc(C)cc2C)cc1,-12.15
